In the library only some 21% were active in any assay of this set; here they are far more common.
Shiga inhibitor: A qHTS for Small Molecule Inhibitors of Shiga Toxin. Vero cells, Shiga toxin protein synthesis inhibition reporter. inhibition, % at 38.7 µM. 290,000 tested, 9.2% active. AID 2315, 2010; in the data active = inhibition mostly above about 28%, no sharp cut-off; inactive = mostly below about 43%; also: 0% is about no effect
NS1 function inh: qHTS Assay for Inhibitors of Influenza NS1 Protein Function | Potency, µM (highest dose often 46.1 µM), for inactives: at the top dose activity, positive = more growth | 270,000 tested, 0.4% active; also: potency is read from the fitted curve at half-maximal effect; actives are rising curves; nearly all actives have a fitted effect of over 50% in size
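In this qHTS, NS1 from influenza A is expressed in budding yeast, where it slows growth. Cells are switched from glucose to 2% galactose medium (pH 6.0, -URA), treated with compound, and growth recovery is read at OD600.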
SARS PLpro yeast-1: qHTS of Yeast-based Assay for SARS-CoV PLP | Potency, µM (top dose mostly 32.9 µM), without a hit: at the top dose activity, positive = growth rescue, actives largely listed as activators | S. cerevisiae expressing SARS-CoV PLpro, growth rescue | AID 485353, 2010 | 330,000 tested, 0.19% active; also: potency is read from the fitted curve at half-maximal effect; 0% is about no effect; nearly all actives have a fitted effect of over 55% in size
Cycloheximide cs: Cycloheximide Counterscreen for Small Molecule Inhibitors of Shiga Toxin | max response, % | cell reporter, cycloheximide protein synthesis inhibition counterscreen | AID 2314, 2010 | 300,000 tested, 12% active; in the data active = max response mostly above about 13%, no sharp cut-off; inactive = mostly below about 14%; also: read at 38.3 µM for the half of the compounds with a filed dose; 0% is about no effect
Pf growth 48h: Primary qHTS for delayed death inhibitors of the malarial parasite plastid, 48 hour incubation. AID 504832, 2011. Potency, µM (doses to about 28.7 µM), for inactives: at the top dose activity change, negative = inhibition, hits mostly inhibitors. 310,000 tested, 5.9% active. P. falciparum luciferase growth in erythrocytes, 48 h; active = well fitted inhibition curve with a large enough effect; inconclusive = small, poorly fitted or top-dose-only effect, or another doubt; inactive = no such curve, though single readings can be large or run the other way; also: potency is read from the fitted curve at half-maximal effect; % is scaled to controls: 0 for no effect and ±100 for the full control effect
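Compounds are pin-transferred into medium, infected erythrocytes (2% hematocrit, 0.1% parasitemia final) are added, and plates sit one parasite generation at 37 C in 5% CO2. Detection reagent is then added and luminescence measured.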
Pf growth 96h: Primary qHTS for delayed death inhibitors of the malarial parasite plastid, 96 hour incubation | Potency, µM (doses to about 28.7 µM), for inactives: at the highest dose activity change, negative = inhibition, usual class: inhibitors | P. falciparum luciferase reporter growth, 96 h | 320,000 tested, 6.9% active; active = well fitted inhibition curve with a large enough effect; inconclusive = small, poorly fitted or top-dose-only effect, or another doubt; inactive = no such curve, though single readings can be large or run the other way; also: potency is read from the fitted curve at half-maximal effect; % is scaled to controls: 0 for no effect and ±100 for the full control effect
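Erythrocytes infected with luciferase-expressing P. falciparum were dispensed at 2% hematocrit and 0.05% parasitemia (final), then incubated with compounds 96 hours at 37 C in 5% CO2. Luminescence after detection reagent addition reported growth.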
SARS PLpro yeast-2: qHTS of Yeast-based Assay for SARS-CoV PLP: Hit Validation | shares compounds with SARS PLpro yeast-1 | yeast expressing SARS-CoV PLpro, growth phenotype rescue | calls only | 1,000 tested, 19% active | AID 652038, 2013; call rule not given here
* = called active by the depositor; i = inactive; ? = inconclusive; . = no result given; + = active, no number; [ ] = dose if it differs, or a comment. Unless noted, calls follow the shape of the full dose curve.

SMILES	Shiga inhibitor	NS1 function inh	SARS PLpro yeast-1	Cycloheximide cs	Pf growth 48h	Pf growth 96h	SARS PLpro yeast-2
COc1ccc2c(CC(=O)Nc3ccccc3OC)coc2c1	54.2	-6.8%	-0.4%	15.9	17.6%	69.5%	.
C(=N\NC(=Nc1ccccc1)c1ccccn1)/c1ccccn1	27.6	-8.9%	?	14.1*	?	27.5%	?
COc1ccccc1NS(=O)(=O)c1cc(NC(=O)c2cccs2)ccc1N1CCCC1	1.3	29.0%	-5.7%	-3.0	?	?	.
O=C(NS(=O)(=O)N1CCOCC1)C1=C(N2CCCC2)COC1=O	.	.	3.55µM*	.	.	.	i
CC(=O)NC(c1ccco1)c1cc(Cl)c2ccc(N(C)C)nc2c1O (stereo not drawn)	.	.	2.5%	.	?	-32.6%	.
CC(Oc1ccc(Cl)cc1Cl)C(=O)Nc1ccc(O)cc1 (stereo not drawn)	0.8	.	-2.3%	4.7	24.1%[5.75 µM]	21.6%	.
COc1ccc(CNC(=S)NC2CCCC2)cc1	1.7	0.2%	?	-3.1	-7.1%	16.9%	+
O=C(O)[C@@H](O)[C@@H](O)[C@@H](O)[C@@H](O)c1nc2ccccc2s1	.	-32.1%	.	.	.	.	.
CCOC(=O)N1CCC(N2Cc3cccc(C(=O)N4CCN(C5CCCCC5)CC4)c3C2=O)CC1	31.9	-8.6%	20µM*	-9.2	.	?	i
CCOc1ccc(-c2nnc3ccc(SCC(=O)Nc4nc5ccccc5s4)nn23)cc1	-12.1	-11.5%	?	4.7	-38.8%	-68.9%	i
COc1cc(C(=O)N/N=C/c2ccc(OC)c(CN3CCN(c4ccc(F)cc4)CC3)c2)ccc1O	51.6	.	3.4%	6.3	?	-0.5%	.
CC1(c2nnc(Cc3ccccc3)o2)CC(c2ccc(OC(F)(F)F)cc2)=NO1 (stereo not drawn)	.	.	10µM*	.	-0.4%	54.1%	i
Cc1ccc(C)c(/C=N/NC(=S)NC(C)C)c1	5.5	-8.2%	7.08µM*	-1.7	?	13.1µM*	?
CC1CCCC(NC(=O)NC(=O)CCl)C1C (stereo not drawn)	-8.0	-4.7%	?	4.0	0.0329µM*	10.4µM*	+
O=C1NCCCC1C(=O)N/N=C/c1ccccc1 (stereo not drawn)	-3.8	-5.3%	?	0.3	3.5%	4.8%	i
Cc1ccnc2nc(C(=O)OCC(=O)Nc3ccc4c(c3)OCCO4)nn12	.	.	?	.	.	.	i
Cc1nn2c(N3CCCC3)c3c(nc2c1-c1ccccc1)CCC3	13.9	-1.6%	-0.2%	9.9	?	?	.
CCc1nnc(NC(=O)c2cnccn2)s1	23.3	-24.2%	?	16.5	62.1%	.	i
O=C(CSc1nnc(-c2cccnc2)s1)Nc1ccccc1	-5.2	-8.7%	?	-4.4	19.4%	1.1%	+
CCOc1cc(CNCCSc2nnnn2C)cc(Br)c1OCc1ccc(F)cc1	-12.2	-2.5%	?	-4.2	?	10.4µM*	i
Cc1cnc(C(=O)OCC(=O)Nc2ccc(Cl)cc2)cn1	2.3	-12.1%	-0.1%	-2.2	0.3%	-29.0%	.
CC1=C(C(=O)OCC2CCCO2)C(c2cccc(O)c2)NC(=O)N1 (stereo not drawn)	-1.4	?	-2.9%	1.3	13.9%	33.8%	.
Cc1cc(C)c2c(CN3CCN(Cc4ccccc4)CC3)cc(=O)oc2c1	-2.2	-2.6%	-0.3%	4.2	-6.7%	-14.1%	.
Cc1ccc(C)c(/C=N/NC(=S)NCCc2ccccc2)c1	13.6	-4.4%	.	10.9	.	0.0%	?
CCC(=O)NC(c1ccccc1OC)c1ccc2cccnc2c1O (stereo not drawn)	19.0	-10.3%	?	9.1	4.15µM*	-4.1%	+
Nn1c(Cc2ccccc2)nc2cc(Cl)ccc2c1=O	-0.6	13.6%	-7.3%	-2.5	6.3%	?	.
